Experimental data taken from PubChem BioAssay.

The compounds below were run against Fibroblast growth factor 10 (Homo sapiens) (UniProt O15520) (assay: FGF10 binders on small-molecule microarrays, primary screen, biochemical, small-molecule microarray, 635 nm fluorescence (AID 1102)). Conditions: FGF10 binding, fluorescence 635 nm, higher = more signal.
Fibroblast growth factor 10 (Homo sapiens), sequence (O15520 whole entry, looked up): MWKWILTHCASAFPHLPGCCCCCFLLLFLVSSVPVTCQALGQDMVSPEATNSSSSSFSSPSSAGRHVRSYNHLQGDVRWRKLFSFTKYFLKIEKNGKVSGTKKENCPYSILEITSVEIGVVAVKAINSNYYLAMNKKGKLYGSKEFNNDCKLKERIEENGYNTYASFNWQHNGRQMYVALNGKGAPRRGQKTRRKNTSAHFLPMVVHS

Row | SMILES | composite z-score
1 | Cn1c(=O)n2n(c1=O)[C@H]1[C@H](O)[C@@H]3O[C@@H]3C(=O)[C@H]1CC2 | 0.946
2 | C[C@@H]1CC[C@H]2C(=O)O[C@@H](Cc3ccccc3)CN2[C@H]1c1ccc(Br)cc1 | 0.383
3 | CCOC(=O)[C@H](CC(C)C)NC(=O)CCC1CC(OC(=O)NCCc2ccc(F)cc2)CC2(CCCC(COC(=O)NCCc3ccc(Cl)cc3)O2)O1 (some centres undefined) | 0.675
4 | CO[C@H]1COC(=O)[C@H](C)NC(=O)CC=C[C@@H](C)[C@H](OC)COC(=O)[C@@H](OCc2ccccc2)C=C[C@@H]1C | 0.0389
5 | C#CCCCON=C1C[C@@H](O)[C@@H](O)[C@@H]2[C@@H]3C(=O)N(c4ccc(F)cc4F)C(=O)[C@@H]3CC[C@H]12 | 0.947
6 | O=C1C[C@@H](O)[C@@H](O)[C@@H]2[C@@H]3C(=O)N(Cc4ccc5c(c4)OCO5)C(=O)[C@@H]3CC[C@H]12 | 0.309

What follows are compounds tested on glycogen synthase kinase-3 (GSK3A per assay name; protocol says GSK3B) (assay: GSK3 binders on small-molecule microarrays, primary screen, biochemical, small-molecule microarray, 635 nm fluorescence, GSK3A (AID 1103; note: the record names both GSK3A and GSK3B)). Conditions: small-molecule microarray binding, fluorescence 635 nm; higher = more signal.

Row | SMILES | composite z-score
7 | COc1ccc(O[C@H]2C=C[C@@H](c3ccccc3)O[C@@H]2CON=CC[C@@H]2C=C[C@H](OC(C)=O)[C@@H](COC(C)=O)O2)cc1 | -0.603
8 | CO[C@H]1COC(=O)CC=C[C@@H](C)[C@H](NS(=O)(=O)c2ccc(C)cc2)COC(=O)CCC[C@@H]1C | 0.22
9 | CON=CC[C@@H]1C=C[C@H](OC(C)=O)[C@@H](COC(C)=O)O1 | 0.184
10 | C=COC[C@@H]1CN2[C@@H](CC[C@@H](C)[C@@H]2c2ccc(Br)cc2)C(=O)O1 | -0.413
11 | O=C1[C@H]2[C@H]3[C@H](O)[C@H](O)CC(=NOCc4ccccc4)[C@@H]3CC[C@H]2C(=O)N1Cc1ccc2c(c1)OCO2 | -0.0163
12 | COC(=O)NCC=Cc1nc(CCCO)co1 | 0.926
13 | CO[C@H]1COC(=O)CC=C[C@H](C)[C@@H](OC)COC(=O)[C@@H](C)COC(=O)CC=C[C@@H]1C | 0.709
14 | COC(=O)[C@@H]1CC[C@H](C)[C@@H](c2ccc(C)cc2)N1C(=O)c1ccc(C=NOC[C@@H](C)[C@H](OCc2ccccc2)C(C)C)cc1 | 1.16
15 | COC(=O)CC=C[C@@H](C)[C@@H](C=NO[C@@H]1O[C@H](COC(C)=O)[C@@H](OC(C)=O)[C@H](OC(C)=O)[C@H]1OC(C)=O)NS(=O)(=O)c1ccc(C)cc1 | -0.448
16 | CCOC(=O)[C@H](CC(C)C)NC(=O)CCC1CC(OC(=O)NCc2cccc3ccccc23)CC2(CCCC(COC(=O)NCCOc3ccccc3)O2)O1 (some centres undefined) | 1.03
17 | COc1cccc([C@H]2Oc3ccc(OC)cc3C(=NO[C@@H](C)c3cn([C@H](CO)Cc4ccccc4)nn3)[C@@H]2O)c1 | -0.58
18 | COC(=O)CC=C[C@@H](C)[C@@H](C=NOC[C@H]1O[C@H](c2ccccc2)C=C[C@@H]1Oc1ccc(OC)cc1)NS(=O)(=O)c1ccc(C)cc1 | -1.78
19 | C=CC1=C[C@H](O)[C@@H]2O[C@@H]2C12OCCCO2 | 1.03
20 | COC(=O)CC=C[C@@H](C)[C@H](OCc1cccc(-c2ccccc2)c1)C1CCCCC1 | -1.21
21 | CC(C)CON=C1C[C@@H](O)[C@@H](O)[C@@H]2[C@@H]3C(=O)N(Cc4ccc5c(c4)OCO5)C(=O)[C@@H]3CC[C@H]12 | 0.589
22 | COc1ccc(O[C@H]2C=C[C@@H](c3ccccc3)O[C@@H]2CON=C(C)C)cc1 | -1.12
23 | COC(=O)CC=C[C@@H](C)[C@@H](C=NOC(C)CN1CCCc2nc(C)c(C)cc21)OC (some centres undefined) | 0.522
24 | CC(C)(C)N1C(=O)[C@H]2[C@H]3[C@H](O)[C@H](O)CC(=NO[C@@H]4O[C@H](CO)[C@@H](O)[C@H](O)[C@H]4O)[C@H]3CC[C@H]2C1=O | -0.524
25 | C#CCCCON=C1C[C@@H](O)[C@@H](O)[C@@H]2[C@@H]3C(=O)N(C(C)(C)C)C(=O)[C@@H]3CC[C@H]12 | -0.656
26 | CCOC(=O)NN=C1C[C@@H](O)[C@@H](O)[C@@H]2[C@@H]3C(=O)N([C@@H](C)c4ccccc4)C(=O)[C@@H]3CC[C@H]12 | 0.515
27 | COC(=O)[C@@H]1CC[C@H](C)[C@@H](c2ccc(C)cc2)N1C(=O)c1ccc(C=NO[C@H](C)c2cn([C@H](CO)Cc3ccccc3)nn2)cc1 | 0.835
28 | CCOC(=O)CCN1C(=O)[C@H]2[C@H]3[C@H](O)[C@H](O)CC(=NNC(=O)OCc4ccccc4)[C@@H]3CC[C@H]2C1=O | 0.323
29 | CC(C)=CCCC(C)=CCON=C1C[C@@H](O)[C@@H](O)[C@@H]2[C@@H]3C(=O)N(c4ccc(F)cc4F)C(=O)[C@@H]3CC[C@@H]12 | -0.0599
